Assay results as given in PubChem BioAssay.
“And” between values parts separate entries of the source, which are not always exact repeats. Equal entries are not always repeated. Records with an inconclusive call do not appear. The source holds several records for some structures; these can differ, active in one and inactive in another. The source made the active and inactive calls.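 Rule for the calls, unless noted: active = normalized viability below 100% at a tested concentration; inactive = the rest.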

Assays:
[1] = growth inhibition of DIPG glioma cells, dose response, cell-based, SU-DIPG-XVII, MIPE5.0, CellTiter-Glo, qHTS (AID 1347060; cut-off not given, nearly all actives have AC50 up to about 26 µM;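 for AC50: cells exposed to compound for 48 hours before viability readout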); conditions: SU-DIPG-XVII viability, CellTiter-Glo ATP luminescence
[2] = growth inhibition of DIPG glioma cells, dose response, cell-based, JHH-DIPG-1, MIPE4.0, CellTiter-Glo, qHTS (AID 1347062; cut-off not given, nearly all actives have AC50 up to about 27 µM;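 for AC50: cells exposed to compound for two days before readout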); conditions: JHH-DIPG-1 viability, CellTiter-Glo ATP luminescence
[3] = growth inhibition of DIPG glioma cells, dose response, cell-based, SU-DIPG-IV, MIPE4.0, CellTiter-Glo, qHTS (AID 1347063; cut-off not given, nearly all actives have AC50 up to about 30 µM;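 note: compound exposure lasted 48 hours before the viability readout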); conditions: SU-DIPG-IV viability, CellTiter-Glo ATP luminescence
[4] = growth inhibition of DIPG glioma cells, dose response, cell-based, SU-DIPG-XIII, MIPE5.0, CellTiter-Glo, qHTS (AID 1347064; cut-off not given, nearly all actives have AC50 up to about 23 µM;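 for AC50: cells exposed to compound for 48 hours before the viability read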); conditions: SU-DIPG-XIII viability, CellTiter-Glo ATP luminescence
[5] = viability loss in pontine glioma line – cell-based, SU-DIPG-XXV, MIPE5.0, CellTiter-Glo, qHTS, dose response (AID 1347065; cut-off not given, nearly all actives have AC50 up to about 26 µM;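 note: cells exposed to compound for 48 hours before ATP readout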); conditions: CellTiter-Glo ATP luminescence
[6] = JHH-DIPG-1 glioma cell viability, MIPE5.0 library, CellTiter-Glo luminescence, qHTS (AID 1347067; cut-off not given, nearly all actives have AC50 up to about 26 µM;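 note: cells exposed to compound for 48 hours before readout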); conditions: JHH-DIPG-1 glioma viability, CellTiter-Glo ATP luminescence
[7] = sensitizers of A549 cells to miR-34 induction, primary screen, imaging, A549 dox-inducible miR-34, nuclei and caspase counts (AID 1347080;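 active = compounds whose cell count with miR-34 switched on is under 0.7 times the count with it off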); conditions: A549 miR-34 inducible, Hoechst nuclei count, 48 h
[8] = SU-DIPG-XXV glioma cell viability, MIPE5.0 library, qHTS (AID 1347068; cut-off not given, nearly all actives have IC50 up to about 30 µM;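 for IC50: cells exposed to compound for 48 hours before viability readout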)
[9] = modifiers of HSF1 nuclear foci, imaging, Selleck Cancer Library (AID 1347162; in the data active = plate-normalised HSF1 focus index below about 0.46); conditions: human cells, at 10 µM; SSMD: measured here: HSF1 foci SSMD mean; cell count: measured here: cell number; plate-normalised HSF1 focus index: stronger effect = lower value
[10] = survival rescue of mitochondrial mutant cells in low glucose, primary screen, MELAS cybrids, Rieske KO mouse fibroblasts, CellTiter-Glo (AID 1508586;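 active = mean z-score across replicates of 1.96 or higher in either the MELAS or the Rieske mutant cell line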;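 note: z relative to plate mean and SD of compound and empty wells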)
[11] = ovarian cancer cell viability with rucaparib, profiling panel, oncology-focused library, rucaparib conditional (AID 1508598); conditions: patient-derived ovarian cancer cells, CellTiter-Glo viability, 144 h, stronger effect = lower value
[12] = stronger effect = lower value, cell number ratio, induced over uninduced
[13] = measured here: relative caspase fold change +Dox/-Dox
[14] = measured here: total cells with miR-34 induction, stronger effect = lower value
[15] = measured here: total cells without miR-34 induction
[16] = MELAS cybrid survival, CellTiter-Glo 48 h, stronger effect = higher value
[17] = Rieske KO mouse fibroblast survival, CellTiter-Glo 72 h

Question: For `Cn1c2ccccc2c2c3c(c4c5ccccc5n(CCC#N)c4c21)CNC3=O`, which AC50 [1] is on record?
Answer: 8.33 µM (active)

Question: What about the outcome [2] of the same molecule?
Answer: inactive

Question: And the AC50 [3]?
Answer: 0.148 µM (active)

Question: What about the AC50 [4] of the same molecule?
Answer: 13.2 µM (active)

Question: What about the AC50 [5] of the same molecule?
Answer: 7.42 µM (active)

Question: And the AC50 [6]?
Answer: 11.8 µM (active)

Question: What about the fold change [7, 12] of the same molecule?
Answer: 0.591 (active)

Question: What about the fold change [7, 13] of the same molecule?
Answer: 1.06

Question: What about the cell count [7, 14] of the same molecule?
Answer: 1520

Question: And the cell count [7, 15]?
Answer: 2580

Question: With `COc1ccc(/C=C\c2cc(OC)c(OC)c(OC)c2)cc1O` as the molecule, how does the AC50 [1] read?
Answer: 0.00662 µM (active)

Question: What about the AC50 [2] of the same molecule?
Answer: 0.00833 µM (active)

Question: And the outcome [3]?
Answer: inactive

Question: And the AC50 [4]?
Answer: 0.0186 µM (active)

Question: And the AC50 [5]?
Answer: 0.0105 µM (active)

Question: What about the AC50 [6] of the same molecule?
Answer: 0.0105 µM (active)

Question: And the IC50 [8]?
Answer: 0.0148 µM (active)

Question: What about the fold change [7, 12] of the same molecule?
Answer: 1.24 (inactive)

Question: What about the fold change [7, 13] of the same molecule?
Answer: 0.571

Question: What about the cell count [7, 14] of the same molecule?
Answer: 1250

Question: And the cell count [7, 15]?
Answer: 1010

Question: And the SSMD [9]?
Answer: 0.749

Question: What about the cell count [9] of the same molecule?
Answer: 6590

Question: And the plate-normalised HSF1 focus index [9]?
Answer: 1.05 (inactive)

Question: What does the source list for `Nc1nc(N)c2nc(-c3cccc(O)c3)c(-c3cccc(O)c3)nc2n1`?
Answer: outcome [1]: inactive; AC50 [2]: 14.8 µM (active); AC50 [3]: 6.62 µM (active); outcome [4]: inactive; outcome [5]: inactive; outcome [6]: inactive; outcome [8]: inactive; fold change [7, 12]: 0.972 (inactive); fold change [7, 13]: 0.762; cell count [7, 14]: 7630; cell count [7, 15]: 7850; z-score [10, 16]: -0.482 (inactive); z-score [10, 17]: 0.936

Question: What does the source list for `CN(c1ncccc1CNc1nc(Nc2ccc3c(c2)CC(=O)N3)ncc1C(F)(F)F)S(C)(=O)=O`?
Answer: AC50 [1]: 5.25 µM (active); AC50 [2]: 5.9 µM (active); AC50 [3]: 4.18 µM (active); AC50 [4]: 8.33 µM (active); AC50 [5]: 3.72 µM (active); AC50 [6]: 8.33 µM (active); IC50 [8]: 11.8 µM (active); fold change [7, 12]: 0.847 (inactive) and 0.961 (inactive) and 0.946 (inactive); fold change [7, 13]: 0.469 and 1.06 and 0.671; cell count [7, 14]: 1490 and 1380 and 1080; cell count [7, 15]: 1760 and 1430 and 1140; SSMD [9]: -7.81; cell count [9]: 4390; plate-normalised HSF1 focus index [9]: 0.528 (inactive); z-score [10, 16]: -0.34 (inactive) and -0.161 (inactive) and 2.09 (active); z-score [10, 17]: -0.291 and -0.23 and -5.55; viability ([11]; at 0.000305 µM, OCI-C5x cells, with rucaparib 10 µM, 100% = cells with rucaparib alone): 100% (inactive); viability ([11]; at 0.000305 µM, OCI-C5x cells, without rucaparib): 125% (inactive); viability ([11]; at 0.000305 µM, OCI-P5x cells, with rucaparib 20 µM, 100% = cells with rucaparib alone): 105% (inactive); viability ([11]; at 0.000305 µM, OCI-P5x cells, without rucaparib): 110% (inactive); viability ([11]; at 0.00122 µM, OCI-C5x cells, with rucaparib 10 µM, 100% = cells with rucaparib alone): 110% (inactive); viability ([11]; at 0.00122 µM, OCI-C5x cells, without rucaparib): 111% (inactive); viability ([11]; at 0.00122 µM, OCI-P5x cells, with rucaparib 20 µM, 100% = cells with rucaparib alone): 110% (inactive); viability ([11]; at 0.00122 µM, OCI-P5x cells, without rucaparib): 110% (inactive); viability ([11]; at 0.00488 µM, OCI-C5x cells, with rucaparib 10 µM, 100% = cells with rucaparib alone): 106% (inactive); viability ([11]; at 0.00488 µM, OCI-C5x cells, without rucaparib): 130% (inactive); viability ([11]; at 0.00488 µM, OCI-P5x cells, with rucaparib 20 µM, 100% = cells with rucaparib alone): 99.2% (active); viability ([11]; at 0.00488 µM, OCI-P5x cells, without rucaparib): 108% (inactive); viability ([11]; at 0.0195 µM, OCI-C5x cells, with rucaparib 10 µM, 100% = cells with rucaparib alone): 115% (inactive); viability ([11]; at 0.0195 µM, OCI-C5x cells, without rucaparib): 122% (inactive); viability ([11]; at 0.0195 µM, OCI-P5x cells, with rucaparib 20 µM, 100% = cells with rucaparib alone): 106% (inactive); viability ([11]; at 0.0195 µM, OCI-P5x cells, without rucaparib): 106% (inactive); viability ([11]; at 0.0781 µM, OCI-C5x cells, with rucaparib 10 µM, 100% = cells with rucaparib alone): 111% (inactive); viability ([11]; at 0.0781 µM, OCI-C5x cells, without rucaparib): 122% (inactive); viability ([11]; at 0.0781 µM, OCI-P5x cells, with rucaparib 20 µM, 100% = cells with rucaparib alone): 92.3% (active); viability ([11]; at 0.0781 µM, OCI-P5x cells, without rucaparib): 101% (inactive); viability ([11]; at 0.313 µM, OCI-C5x cells, with rucaparib 10 µM, 100% = cells with rucaparib alone): 110% (inactive); viability ([11]; at 0.313 µM, OCI-C5x cells, without rucaparib): 119% (inactive); viability ([11]; at 0.313 µM, OCI-P5x cells, with rucaparib 20 µM, 100% = cells with rucaparib alone): 90.8% (active); viability ([11]; at 0.313 µM, OCI-P5x cells, without rucaparib): 93.6% (active); viability ([11]; at 1.25 µM, OCI-C5x cells, with rucaparib 10 µM, 100% = cells with rucaparib alone): 110% (inactive); viability ([11]; at 1.25 µM, OCI-C5x cells, without rucaparib): 110% (inactive); viability ([11]; at 1.25 µM, OCI-P5x cells, with rucaparib 20 µM, 100% = cells with rucaparib alone): 76.7% (active); viability ([11]; at 1.25 µM, OCI-P5x cells, without rucaparib): 73.3% (active); viability ([11]; at 5 µM, OCI-C5x cells, with rucaparib 10 µM, 100% = cells with rucaparib alone): 13% (active); viability ([11]; at 5 µM, OCI-C5x cells, without rucaparib): 19.1% (active); viability ([11]; at 5 µM, OCI-P5x cells, with rucaparib 20 µM, 100% = cells with rucaparib alone): 33.5% (active); viability ([11]; at 5 µM, OCI-P5x cells, without rucaparib): 24.3% (active)
